21 molecules from PubChem BioAssay (Tox21) can be followed below.

A short description of experiment [1]: qHTS assay to identify small molecule antagonists of the thyroid receptor (TR) signaling pathway - cell viability counter screen (AID 743064). Also: nearly all actives have a fitted effect of over 50% in size. Also: potency is read from the fitted curve at half-maximal effect. The gist of the method:
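Same-well viability check: GH3.TRE-Luc cells stimulated with 1 nM T3 alongside test compound for 23.5 h, followed by CellTiter-Fluor fluorescence.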

The subject of experiment [2] is thyroid hormone receptor (rat, GH3 cells). Briefly: qHTS assay to identify small molecule agonists of the thyroid receptor (TR) signaling pathway (AID 743066; calls by dose curve). (In general: Quantitative high-throughput screening tests each substance at several concentrations.)
Experiment [3] has as its target Estrogen receptor (Homo sapiens) (UniProt P03372). Briefly: qHTS assay to identify small molecule antagonists of the estrogen receptor alpha (ER-alpha) signaling pathway (AID 743069; active = well fitted curve in the direction sought with a large enough effect in the signal ratio in the repeat runs, not every such curve was filed as active; inconclusive = weak or mixed curves, or effect the other way; inactive = no such curve, though single readings can be large or run the other way; the % refers to the signal ratio). Summed up:
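Fluorescence intensity from a beta-lactamase FRET substrate served as the read-out. Cells: HEK293 with stably integrated ER-alpha-UAS-bla reporter. Agonist 17beta-estradiol was co-added with compounds; incubation 18 hr at 37C, substrate 2 hr at room temperature.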

Experiment [4] is described as follows: qHTS assay to identify small molecule antagonists of the estrogen receptor alpha (ER-alpha) signaling pathway - cell viability counter screen (AID 743074; calls by dose curve; also: nearly all actives have a fitted effect of over 45% in size; also: potency is read from the fitted curve at half-maximal effect).
In experiment [5] the target is Estrogen receptor (Homo sapiens) (UniProt P03372). The experiment can be described thus: qHTS assay to identify small molecule agonists of the estrogen receptor alpha (ER-alpha) signaling pathway (AID 743075; calls by dose curve; also: potency is read from the fitted curve at half-maximal effect).
Experiment [6] has the same target. The experiment can be described thus: qHTS assay to identify small molecule agonists of the estrogen receptor alpha (ER-alpha) signaling pathway using the BG1 cell line (AID 743079). Also: nearly all actives have a fitted effect of over 20% in size. Also: potency is read from the fitted curve at half-maximal effect. The conditions noted are these: BG1Luc4E2 cells, ERE-luciferase agonist, 22 h; activation: at 70.3 µM (top of the series).
The nature of experiment [7]: qHTS assay to identify small molecule antagonists of the estrogen receptor alpha (ER-alpha) signaling pathway using the BG1 cell line (AID 743080; calls by dose curve;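 also: BG1 cells stimulated with 17beta-estradiol alongside compound; nearly all actives have a fitted effect of over 25% in size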). The gist of the method: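 Endogenous full-length ER-alpha in BG1-Luc-4E2 cells drives a stably integrated 4×ERE luciferase gene; compounds were tested against 17beta-estradiol over 21.5 h, with luminescence and multiplexed viability fluorescence recorded.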

Experiment [8] is described as follows: qHTS assay to identify small molecule antagonists of the estrogen receptor alpha (ER-alpha) signaling pathway using the BG1 cell line - cell viability counter screen (AID 743081).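 Also: compound given together with 17beta-estradiol as the ER stimulus; nearly all actives have a fitted effect of over 45% in size.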 Also: potency is read from the fitted curve at half-maximal effect.
The target in experiment [9] is Aromatase (Homo sapiens) (UniProt P11511). Briefly: qHTS assay to identify aromatase inhibitors (AID 743083). Also: nearly all actives have a fitted effect of over 55% in size. Also: potency is read from the fitted curve at half-maximal effect.

Calls of active or inactive are those of the source. Unless noted, calls follow the shape of the dose curve; as a rule, active = well fitted curve in the direction sought with a large enough effect in the repeat runs; inconclusive = weak or mixed curves; inactive = no such curve, though single readings can be large; an effect the other way counts as inactive or inconclusive.

Aromatase (Homo sapiens), sequence (P11511 whole entry, looked up): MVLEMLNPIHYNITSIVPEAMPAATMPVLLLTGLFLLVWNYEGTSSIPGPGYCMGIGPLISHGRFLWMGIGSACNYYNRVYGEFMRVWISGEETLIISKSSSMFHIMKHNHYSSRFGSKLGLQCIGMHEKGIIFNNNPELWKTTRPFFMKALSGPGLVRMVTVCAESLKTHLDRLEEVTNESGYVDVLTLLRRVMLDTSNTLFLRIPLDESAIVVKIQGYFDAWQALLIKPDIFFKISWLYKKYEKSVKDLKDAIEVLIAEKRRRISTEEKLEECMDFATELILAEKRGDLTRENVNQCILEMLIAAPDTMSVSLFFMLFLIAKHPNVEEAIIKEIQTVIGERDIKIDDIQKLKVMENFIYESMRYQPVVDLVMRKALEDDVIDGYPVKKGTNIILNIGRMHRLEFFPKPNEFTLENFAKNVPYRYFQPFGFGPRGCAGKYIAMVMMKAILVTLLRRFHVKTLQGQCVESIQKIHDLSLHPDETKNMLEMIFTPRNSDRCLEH
Estrogen receptor (Homo sapiens), sequence (P03372 whole entry, looked up): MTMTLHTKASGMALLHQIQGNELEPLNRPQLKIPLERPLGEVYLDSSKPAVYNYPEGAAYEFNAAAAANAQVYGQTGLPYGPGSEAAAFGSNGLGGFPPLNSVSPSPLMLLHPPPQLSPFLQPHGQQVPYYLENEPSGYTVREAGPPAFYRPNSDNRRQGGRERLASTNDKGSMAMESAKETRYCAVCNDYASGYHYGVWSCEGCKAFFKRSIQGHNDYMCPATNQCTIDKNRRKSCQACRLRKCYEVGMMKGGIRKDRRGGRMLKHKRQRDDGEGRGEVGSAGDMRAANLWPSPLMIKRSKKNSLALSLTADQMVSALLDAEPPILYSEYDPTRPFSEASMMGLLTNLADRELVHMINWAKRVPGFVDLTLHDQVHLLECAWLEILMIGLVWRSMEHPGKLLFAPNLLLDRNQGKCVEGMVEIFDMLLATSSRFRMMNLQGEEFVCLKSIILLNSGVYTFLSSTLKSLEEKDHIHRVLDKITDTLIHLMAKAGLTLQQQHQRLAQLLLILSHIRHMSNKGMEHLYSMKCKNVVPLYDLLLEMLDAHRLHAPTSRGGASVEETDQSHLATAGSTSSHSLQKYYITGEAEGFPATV

On to `O.O=C([O-])CC([S-])C(=O)[O-].[Au+].[Na+].[Na+]` (stereo not given), for which the Potency entry in experiment [1], in experiment [2], in [3], in [4], in [5] and in [6] was “inactive” each time. The Potency result in [7], in [8] and in experiment [9] was “inactive” throughout.

On to `CC1(C)N=C(N)N=C(N)N1c1ccc(Cl)cc1`, for which the Potency result in [1], in experiment [2], in [3], in experiment [5], in [7] and in experiment [8] was “inactive” in each case. The Potency result in experiment [9] was “inactive”. In addition, the Potency in experiment [4] was 12 µM (active).

For `CC(C)CCC[C@@H](C)[C@H]1CC(=O)C2=C3CC[C@H]4C[C@@H](O)CC[C@]4(C)[C@H]3CC[C@@]21C`, the Potency result in experiment [1], in [2], in [3], in experiment [5], in experiment [6] and in experiment [7] was “inactive” in each case. Moreover, the Potency entry in [8] and in experiment [9] was “inactive” in each case.

In the case of `NC(=O)C[C@@H](N)C(=O)O`, the Potency result in experiment [1], in experiment [2], in experiment [4] and in experiment [9] was “inactive” each time.

For `CC1(C)C2CC[C@]3(C)[C@H](C(=O)C=C4[C@@H]5C[C@@](C)(C(=O)O)CC[C@]5(C)CC[C@]43C)[C@@]2(C)CC[C@@H]1O[C@H]1O[C@H](C(=O)O)[C@@H](O)[C@H](O)[C@H]1O[C@@H]1O[C@H](C(=O)O)[C@@H](O)[C@H](O)[C@H]1O` (stereo not given in full), the Potency entry in experiment [1], in [2], in [4], in experiment [8] and in [9] was “inactive” in each case.

Take `C=CC1=C(C)C2=CC3=NC(=C(CC(=O)[O-])C4=NC(=C(C)C4=C([O-])[O-])C=c4[n-]c(c(C)c4CC)=CC1=N2)C(CCC(=O)[O-])C3C.[Cu+2].[Na+].[Na+].[Na+]` (stereo not given): the Potency in [1] is 26.6 µM (active); in experiment [8], 29.8 µM (active). The Potency result in experiment [2], in experiment [3], in experiment [4], in experiment [5], in [6] and in experiment [9] was “inactive” each time.

With `CNCC(O)c1ccc(OC(=O)C(C)(C)C)c(OC(=O)C(C)(C)C)c1` (stereo not given), the Potency in experiment [1] was 12.7 µM (active). The Potency entry in [2], in experiment [3], in experiment [4], in experiment [5], in experiment [6] and in [7] was “inactive” each time. For the same molecule, the Potency entry in experiment [9] was “inactive”.

`CCC(=O)O[C@]1(C(=O)CCl)[C@@H](C)C[C@H]2[C@@H]3C[C@H](F)C4=CC(=O)C=C[C@]4(C)[C@@]3(F)[C@@H](O)C[C@@]21C`: the Potency result in experiment [1], in [2], in experiment [4], in experiment [8] and in [9] was “inactive” in each case.

In the case of `O=C(O)c1cc(O)c2c(c1)[O][Bi][O]2`, the Potency entry in experiment [1], in [2], in experiment [4], in experiment [7], in experiment [8] and in experiment [9] was “inactive” in each case. Besides, the Potency in experiment [5] is 0.012 µM [inconclusive] (active); in experiment [6] it was 0.0019 µM (active).

On to `O=C1/C(=C\c2cccs2)CCC/C1=C\c1cccs1`, for which the Potency entry in experiment [1], in experiment [2], in [4], in experiment [8] and in experiment [9] was “inactive” throughout. In addition, the Potency in experiment [6] is 26.6 µM (active).

Regarding `N[C@@H](C(=O)N[C@@H]1C(=O)N2C(C(=O)O)=C(Cl)CC[C@H]12)c1ccccc1`, the Potency result in [1], in experiment [2], in [3], in experiment [4], in experiment [5] and in experiment [6] was “inactive” throughout. Moreover, the Potency entry in [9] was “inactive”.

Regarding `CC(C)[C@@H](C)/C=C/[C@@H](C)[C@H]1CC[C@H]2/C(=C/C=C3\C[C@@H](O)CC[C@@H]3C)CCC[C@]12C`, the Potency result in [1], in experiment [2], in experiment [3], in experiment [4], in experiment [5] and in experiment [6] was “inactive” each time. For the same molecule, the Potency entry in experiment [7], in experiment [8] and in [9] was “inactive” throughout.

As for `NCCCC[C@H](N)C(=O)O`, the Potency result in experiment [1], in experiment [3], in experiment [4], in [5], in [6] and in [7] was “inactive” each time. Besides, the Potency result in experiment [8] and in experiment [9] was “inactive” throughout.

Consider `Cc1cccc(C)c1Nc1ncccc1C(=O)O`, for which the Potency entry in experiment [1], in experiment [2], in experiment [3], in [4], in experiment [5] and in [8] was “inactive” throughout. For the same molecule, the Potency result in experiment [9] was “inactive”.

As to `CCCCCCCCCCCCCCCCCC(=O)[O][Al]`, the Potency result in experiment [1], in experiment [2], in experiment [3], in experiment [5], in experiment [6] and in experiment [8] was “inactive” throughout. In [9], the Potency result is “inactive”.

In the case of `Cc1ccc(C2(O)CCN(CCCC(=O)c3ccc(F)cc3)CC2)cc1`, the Potency in experiment [1] is 13.3 µM (active). For the same molecule, the Potency entry in experiment [2], in experiment [4], in experiment [5], in [6], in [7] and in [8] was “inactive” throughout. In [9], the Potency entry is “inactive”.

For `C[C@]12C=CC(=O)N[C@@H]1CC[C@@H]1[C@@H]2CC[C@]2(C)[C@@H](C(=O)Nc3cc(C(F)(F)F)ccc3C(F)(F)F)CC[C@@H]12`, the Potency entry in [1], in [2], in experiment [5], in experiment [8] and in experiment [9] was “inactive” each time.

For the molecule `CCC(=O)OCC(=O)[C@@]1(OC(=O)CC)[C@@H](C)C[C@H]2[C@@H]3CCC4=CC(=O)C=C[C@]4(C)[C@@]3(Cl)[C@@H](O)C[C@@]21C`, the Potency result in experiment [1], in experiment [2], in [3], in [4], in experiment [6] and in experiment [8] was “inactive” each time. Further, in experiment [9], the Potency was 2.66 µM (active).

Turning to `CCC[C@@]1(CCc2ccccc2)CC(O)=C([C@H](CC)c2cccc(NS(=O)(=O)c3ccc(C(F)(F)F)cn3)c2)C(=O)O1`, the Potency entry in experiment [1], in [2], in experiment [4], in experiment [8] and in [9] was “inactive” each time.

Consider `CN[C@@H]1CCc2[nH]c3ccc(C(N)=O)cc3c2C1`, for which the Potency result in experiment [1], in [2], in [4], in experiment [8] and in experiment [9] was “inactive” in each case.

Regarding `c1ccc2cc(C3=NCCN3)ccc2c1`, the Potency result in [1], in [2], in [3], in [4], in experiment [5] and in experiment [6] was “inactive” throughout. The Potency entry in experiment [8] and in experiment [9] was “inactive” in each case.
